These results are taken from PubChem BioAssay (NCI).

Some test systems named below: T-47D breast; BT-549 breast; MDA-MB-435 melanoma; SW-620 colon; MCF7 breast; HCT-116 colon; HCC-2998 colon; KM12 colon.
Holding throughout (experiment): NCI-60 one-dose screen, 48 h (100 = growth as untreated, 0 = no growth, -100 = all killed)
Holding throughout (details): 10 µM unless noted

About 83,000 compounds went through this panel and 20% of them were active in at least one assay; those are over-represented in the sample as a whole.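 Results are percent growth after 48 hours of single-concentration exposure. 100 means growth as in untreated cells, lower positive values show inhibition; negative values down to -100 show cell death.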 A number with no mark means an inactive call. Active and inactive are the calls of the source. How the source made its calls: active means growth percent below 10; inactive means the rest.

As for `COc1ccc(/C=C\c2cc(OC)c(OC)c(OC)c2)cc1OC(=O)c1cccc(Cn2cc(CCOC(=O)[C@H](N)Cc3cn(C)c4ccccc34)nn2)c1`, the growth in the assay with T-47D breast is 70.2%; with BT-549 breast it was 3.82% (active); in the assay on MDA-MB-435 melanoma it was -32.7% (active); with SW-620 colon, 28.6%; in the assay with MCF7 breast, 12.6%; in the assay with HCT-116 colon, 3.68% (active). The growth in the assay on HCC-2998 colon was 20.7%; with KM12 colon, 5.51% (active).
Consider `Cn1c(=O)[nH]c(=O)c2nc(CCC(=O)NCCC(=O)O)c(=O)[nH]c21`, for which the growth is 98.8% in the assay with T-47D breast; 105% in the assay on BT-549 breast; 101% in the assay on MDA-MB-435 melanoma; 101% in the assay on SW-620 colon; 103% in the assay on MCF7 breast; 109% in the assay with HCT-116 colon. Moreover, the results for the growth in the assay with HCC-2998 colon and in the assay with KM12 colon were 98.3% and 102%, respectively.
For `CCOC(=O)c1c(C(=O)OCC)c2cc(-c3ccn4c(C(=O)c5ccccc5)c(C(=O)OCC)c(C(=O)OCC)c4c3)ccn2c1C(=O)c1ccccc1`, the growth with T-47D breast was 82.5%; in the assay on BT-549 breast, 93.4%; with MDA-MB-435 melanoma it was 99.9%; with SW-620 colon it was 105%; with MCF7 breast it was 92.9%; in the assay with HCT-116 colon, 103%. Moreover, the growth with HCC-2998 colon is 95.2%; in the assay on KM12 colon, 87.7%.
Consider `COc1cc2c(cc1-c1c(C)noc1C)ncc1nc(C3CCCC3)n([C@H](C)COC(F)F)c12`, for which the growth in the assay with T-47D breast was 29.7%; in the assay with BT-549 breast, 54.8%; in the assay on MDA-MB-435 melanoma, 32.4%; in the assay with SW-620 colon, 57.5%; with MCF7 breast, 19.9%; in the assay on HCT-116 colon it was 31%. Also, the growth in the assay on HCC-2998 colon was 43.3%; with KM12 colon, 45.8%.
As to `O=C1c2ccccc2C(=O)c2c(N=Nc3[nH]c(=S)[nH]c3O)cccc21`, the growth was 21.8% in the assay with T-47D breast; 34.3% with BT-549 breast; -67.7% (active) in the assay on MDA-MB-435 melanoma; 18% in the assay on SW-620 colon; 18.7% in the assay on MCF7 breast; 20.1% in the assay with HCT-116 colon. Further, the growth in the assay with HCC-2998 colon was 29.9%; with KM12 colon, 17%.
Take `COc1ccc(-c2nc3ccc(-c4nc5ccc(N6CCN(c7ccccc7)CC6)cc5[nH]4)cc3[nH]2)cc1OC`: the growth in the assay on T-47D breast is -36.4% (active); in the assay on BT-549 breast, 52.9%; with MDA-MB-435 melanoma, -3.15% (active); with SW-620 colon, -32.7% (active); in the assay with MCF7 breast, -85.3% (active); in the assay on HCT-116 colon, -100% (active). Moreover, the results for the growth in the assay on HCC-2998 colon and in the assay on KM12 colon were -53.6% (active) and 4.37% (active), respectively.
For `O=C(NCCN1CCOCC1)Nc1ccc(-c2cc3c(Nc4ccc(Oc5cccc(C(F)(F)F)c5)c(Cl)c4)ncnc3s2)cc1`, the growth in the assay on T-47D breast is -1.15% (active); in the assay with BT-549 breast, 40%; in the assay with MDA-MB-435 melanoma, 1.05% (active); with SW-620 colon, -46.8% (active); in the assay with MCF7 breast, -2.16% (active); in the assay with HCT-116 colon, -13% (active). For the same compound, the growth was 5.37% (active) with HCC-2998 colon and -65% (active) in the assay with KM12 colon.
Take `COc1cc(/C=C/c2cc(/C=C/c3ccc(O)c(OC)c3)n(-c3c(C)cccc3C)c(=O)n2)ccc1O`: the growth was -4.26% (active) in the assay with T-47D breast; -18.1% (active) in the assay on BT-549 breast; 2.28% (active) in the assay on MDA-MB-435 melanoma; 7.79% (active) in the assay with SW-620 colon; 1.69% (active) in the assay with MCF7 breast; 8.26% (active) with HCT-116 colon. In addition, the growth in the assay on HCC-2998 colon is 24.1%; with KM12 colon, 11.6%.
Take `Cc1cc(N[C@@H]2CCC[C@H](Nc3ccnc4cc(Cl)ccc34)C2)nc(N2CCCCCC2)n1`: the growth with T-47D breast is -41.8% (active); in the assay on BT-549 breast, -87.9% (active); with MDA-MB-435 melanoma, -91.7% (active); in the assay on SW-620 colon, -76.5% (active); in the assay on MCF7 breast it was -63.1% (active); in the assay on HCT-116 colon, -88.6% (active). The growth was -83.7% (active) with HCC-2998 colon and -39% (active) in the assay with KM12 colon.
Turning to `COc1ccc(S(=O)(=O)N2CCN(C)CC2)cc1NC(=O)c1[nH]c(C)c2c1CCCCC2=O`, the growth is 44.1% in the assay on T-47D breast; 90.4% in the assay on BT-549 breast; 42.1% in the assay with MDA-MB-435 melanoma; 70.7% with SW-620 colon; 30% with MCF7 breast; 53.5% in the assay on HCT-116 colon. Besides, the growth is 64.4% with HCC-2998 colon and 64.7% in the assay with KM12 colon.
On to `CC(C)(C)c1cc(/C=N\NC(=O)/C=C/C=C/c2ccc3c(c2)OCO3)c(O)c(C(C)(C)C)c1`, for which the growth was 35% in the assay with T-47D breast; 92.9% in the assay on BT-549 breast; 86.4% in the assay on MDA-MB-435 melanoma; 74.6% in the assay with SW-620 colon; 61.3% with MCF7 breast; 87.7% with HCT-116 colon. Further, the growth in the assay with HCC-2998 colon was 89.2%; in the assay with KM12 colon, 75.1%.
Take `Nc1n[nH]c2ccc([C@@H]3Nc4cc5c(cc4[C@H]4C6CCC(C6)[C@@H]34)C(=O)NC5)cc12` (stereo not given in full): the growth in the assay with T-47D breast is 76.9%; with BT-549 breast, -0.949% (active); with MDA-MB-435 melanoma, -21.5% (active); in the assay on SW-620 colon it was 18.5%; with MCF7 breast it was 17.2%; in the assay with HCT-116 colon, 6.53% (active). In addition, the figures for the growth in the assay on HCC-2998 colon and with KM12 colon were 17.1% and 8.14% (active), respectively.
Regarding `O=[N+]([O-])c1ccccc1/C=N\NC(=S)N/N=C/c1ccccc1[N+](=O)[O-]`, the growth with T-47D breast was 61%; in the assay on BT-549 breast, 47.4%; with MDA-MB-435 melanoma, -1.94% (active); in the assay with SW-620 colon, 23.9%; in the assay with MCF7 breast it was 58.9%; in the assay with HCT-116 colon, 18.9%. Further, the growth is 73.5% in the assay on HCC-2998 colon and 17% with KM12 colon.
For the compound `Cc1ccc(NC(=O)/C=C/c2ccccc2)c(C(N)=O)c1`, the growth in the assay with T-47D breast was 27.6%; in the assay with BT-549 breast, 94%; with MDA-MB-435 melanoma it was -45.5% (active); in the assay on SW-620 colon, 22.7%; in the assay with MCF7 breast it was 15.7%; with HCT-116 colon, 34.4%. Besides, the growth in the assay on HCC-2998 colon was 80.8%; with KM12 colon it was 14.4%.
Regarding `C=CCSSC1N=CNc2nc[nH]c21` (stereo not given), the growth was 22.8% in the assay with T-47D breast; 47% in the assay with BT-549 breast; 25.5% in the assay with MDA-MB-435 melanoma; 35.8% with SW-620 colon; 4.28% (active) in the assay on MCF7 breast; 14.5% in the assay on HCT-116 colon. In addition, the growth in the assay on HCC-2998 colon is 44.2%; in the assay on KM12 colon it was 52.5%.
